# From PubChem BioAssay (NCI)
# About 83,000 compounds went through this panel and 20% of them were active in at least one assay; those are over-represented in the sample as a whole.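 Activity criterion: percent growth below 10, measured after cells in 96-well plates were exposed to a single compound concentration for 48 hours.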 Unmarked numbers belong to inactive results. The source made the active and inactive calls.
# Tests used:
# Test in all cases: NCI-60 one-dose screen, 48 h (100 = growth as untreated, 0 = no growth, -100 = all killed)
# Settings in all cases: 10 µM unless noted
# [1] = system: SK-MEL-2 melanoma
# [2] = system: EKVX NSCLC
# [3] = system: SN12C renal
# [4] = system: UO-31 renal
# [5] = system: ACHN renal
# [6] = system: CCRF-CEM leukemia
# [7] = system: MOLT-4 leukemia
# [8] = system: TK-10 renal
# [9] = system: CAKI-1 renal
# [10] = system: A498 renal
SMILES,growth [1],growth [2],growth [3],growth [4],growth [5],growth [6],growth [7],growth [8] [%],growth [9],growth [10]
N#CC(C#N)C(C#N)C#N,109%,99.7%,99.9%,89.1%,107%,105%,96.4%,–,–,–
COc1ccc2c(c1)[n+](=O)c(C(=O)/C=C/c1cc(OC)c(OC)c(OC)c1)c(C)n2[O-],57.2%,61%,71.5%,–,65.9%,-63.6% (active),13.2%,120,105%,77.1%
CCOc1cc(/C=C/C(=O)CC(=O)/C=C/c2ccc(OC(=O)CNc3nc4ccc(OC)cc4s3)c(OCC)c2)ccc1OC(=O)CNc1nc2ccc(OC)cc2s1,59.1%,41.7%,59%,–,69.4%,4.63% (active),4.13% (active),60.5,75.9%,91.6%
CCOC(=O)Nc1ccc2c3c(cccc13)-c1ccccc1-2,24.8%,48.4%,42.2%,–,50.6%,55.4%,36%,45.5,16.5%,76.2%
CCCCCN1C(=O)CCC1=O,103%,98.9%,101%,–,104%,-52.3% (active),110%,106,91.8%,106%
C=C(CN1CCc2c([nH]c3ccccc23)C1)c1ccc(C(=O)Nc2ccon2)cc1,75.8%,80.3%,93.8%,–,99%,81.2%,77.1%,131,83.9%,116%
COc1cccc(-c2nc(-c3ccc(N)cc3)co2)c1,99.8%,102%,95.2%,–,106%,–,81.8%,109,94.7%,100%
COc1cc(/C=C/C(=O)c2c(C)n([O-])c3ccccc3[n+]2=O)cc(OC)c1OC,36.8%,35.5%,54.6%,–,76.6%,-51.2% (active),-64.5% (active),87.9,26.3%,69.7%
[N-]=[N+]=NCc1cccc(/C(O)=C/C(=O)C(=O)O)c1,72.8%,120%,90.4%,–,107%,75.2%,-100% (active),107,131%,108%
CC(C)N(Cc1ccccc1)c1c(S)ssc1=S,7.27% (active),5.44% (active),11%,–,5.95% (active),-81.6% (active),0.0865% (active),37.1,-2.48% (active),-7.36% (active)
COc1ccc2c(c1)sc1nc(-c3ccc(Br)cc3)cn12,106%,113%,104%,–,110%,109%,104%,133,96.4%,84.4%
Cc1ccc(N/N=C(/C(=O)c2ccc(Cl)cc2)c2nc(C)cc(=O)[nH]2)cc1,95.3%,91.5%,100%,–,99.1%,-15.1% (active),98.6%,136,113%,108%
CCOC(=O)CCN(c1c(Cl)ssc1=O)C(C)C,96.4%,107%,114%,–,118%,-34.9% (active),-14.5% (active),129,124%,106%
C[C@H](C(=O)N[C@@H](Cc1ccc(-c2ccccc2)cc1)C(=O)NC1CC(C)(C)NC(C)(C)C1)c1ccc(-c2ccccc2)c(F)c1,-54.9% (active),-7.01% (active),-50.7% (active),-85.5% (active),-86.9% (active),-20.9% (active),-42.4% (active),–,–,–
COc1cc(/C=C/C(=O)C(C(=O)/C=C/c2ccc(OC(=O)CCNC34CC5CC(CC(C5)C3)C4)c(OC)c2)C(=O)CCNC23CC4CC(CC(C4)C2)C3)ccc1OC(=O)CCNC12CC3CC(CC(C3)C1)C2 (configuration not stated),7.68% (active),19.6%,5.02% (active),–,6.38% (active),-36.4% (active),-20.4% (active),44.2,18.6%,59.3%
CCOC(=O)C(Br)=P(c1ccccc1)(c1ccccc1)c1ccccc1,98.8%,103%,101%,–,104%,-40.7% (active),99.6%,117,82.9%,109%
C/C(=C\CCc1ccoc1)CC/C=C(\C)CCCC1COC(=O)C1 (configuration not stated),100%,–,94.8%,78.8%,97.5%,93%,92.2%,114,94.4%,91.3%
NC(=O)NC1(C(=O)O)CCCC1,108%,115%,105%,–,105%,98.6%,98.2%,108,99.9%,–
Nc1nc(NC2CC2)c2ncn(C3C=CC(CO)C3)c2n1 (configuration not stated),89.4%,115%,98.2%,–,103%,97.3%,76.9%,–,90.4%,104%
NS(=O)(=O)c1ccc(N2CC(c3nc4ccccc4[nH]3)CC2=O)cc1 (configuration not stated),102%,–,97.3%,76.6%,91.9%,98.3%,96.3%,128,97.3%,110%
C(#Cc1ccccc1C#Cc1ccccn1)c1ccc(OCCCCCCOc2ccc(C#Cc3ccccc3C#Cc3ccccn3)cc2)cc1,64.2%,42.5%,67.8%,–,44.2%,–,21.6%,76.2,57.9%,57.5%
CCCCCCCCCCCCC1CCCC(C)C1 (configuration not stated),94.9%,–,106%,87.9%,95.5%,–,–,94.2,88.2%,98.5%
CCOC(=O)/C(=C/CC/C(C)=C/CC/C(C)=C/CCc1ccoc1)CC(=O)N1CCCCC1,-19% (active),–,47.2%,25.1%,55.2%,22.7%,0.624% (active),63.7,60.7%,-20.2% (active)
O=c1sc2ncnc3ncn1c32,81.9%,–,85%,52.6%,80.3%,54.8%,35.9%,26.9,43.1%,101%
CCc1nn2c(-c3ccc(Cl)cc3C)c(-c3cc(OC)c(OC)c(OC)c3)nc2s1,69.6%,–,80.2%,47.1%,76.7%,85.1%,71%,77.2,55.2%,74.5%
CO[C@H]1/C=C/O[C@@]2(C)Oc3c(C)c(O)c4c(O)c(c(/C=N/N5C(C)CN(Cc6ccc(C#N)cc6)CC5C)c(O)c4c3C2=O)NC(=O)/C(C)=C\C=C\[C@H](C)[C@H](O)[C@@H](C)[C@@H](O)[C@@H](C)[C@H](OC(C)=O)[C@@H]1C (some centres not stated),61.2%,17.1%,39.4%,–,26.3%,12.1%,-2.17% (active),–,39.1%,20.5%
N#Cc1ncc(-c2ccc(C(F)(F)F)cc2)c(NC2CCCCCC2)n1,7.62% (active),–,19.6%,5.41% (active),-1.84% (active),24.8%,66.8%,58.1,56.8%,77.6%
COc1ccc(-c2nc3sc4c(c3c(=O)[nH]2)CCCCCC4)cc1,39.7%,–,59.4%,62%,65.6%,30%,43.4%,60.5,47.2%,34.6%
CN(C)c1ccc(-n2nc3ccccc3n2)cc1,102%,76.7%,97.2%,–,96.1%,–,82.6%,143,73.5%,–
COc1ccc(NC(=O)[C@@H]2C[C@H]2c2ccccc2)c(C(N)=O)c1,89.9%,–,96%,87.9%,102%,94%,92.4%,96,103%,98.1%
